Assay results: PubChem BioAssay (Tox21)
Inconclusive results are not listed. Calls of active or inactive are those of the source. Unless noted, calls come from the whole dose curve.

Experiments:
[1] = Nuclear factor erythroid 2-related factor 2/antioxidant responsive element (Nrf2/ARE) small molecule agonists: qHTS cell viability counter screen in human keratinocytes (AID 1919968; active = well fitted curve in the direction sought with a large enough effect in the repeat runs; an effect the other way counts as inactive or inconclusive; note: nearly all actives have a fitted effect of over 55% in size)
Outline: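 Cells of the KeratinoSens line were plated at 1,500 per well and left for 5 h before compound transfer from DMSO stocks. After a 23 h incubation (37 C, 5% CO2), CellTiter-Fluor was added. Signal was taken as fluorescence intensity 1 h later.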

[2] = Nuclear factor erythroid 2-related factor 2/antioxidant responsive element (Nrf2/ARE) small molecule agonists: luciferase reporter gene qHTS assay in human keratinocytes (AID 1919969); note: nearly all actives have a fitted effect of over 35% in size
[3] = target: Gonadotropin-releasing hormone receptor (Homo sapiens) (UniProt P30968); test: Human gonadotropin-releasing hormone receptor (GnRHR) small molecule agonists, calcium flux assay in GnRHR-HEK293 cells (AID 1920063); note: nearly all actives have a fitted effect of over 35% in size
Outline: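 Compounds dissolved in DMSO are pin-transferred onto dye-loaded GnRHR-HEK293 cells, which were seeded 18 h before at 37 C/5% CO2. Calcium signal is read as fluorescence intensity at 1 s intervals for 3 min.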

[4] = target: KiSS-1 receptor (Homo sapiens) (UniProt Q969F8); test: Human kisspeptin (KISS1R) small molecule agonists, calcium flux assay in KISS1R-HEK293 cells (AID 1920064; active = well fitted curve in the direction sought with a large enough effect in the repeat runs; an effect the other way counts as inactive or inconclusive)
Outline: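 Cell line: HEK293, stable human KISS1R. Dye loading 1 h at 37 C after 18 h culture. Read: kinetic fluorescence, 480/540 nm, 3 min at 1 s intervals.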

[5] = G protein-coupled receptor (GPCR) small molecule agonists, calcium flux assay: HEK293 wild type cell line counter screen (AID 1920065)
Outline: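 Tox21 10K compounds, 15 concentrations each in triplicate, pin-transferred in DMSO onto dye-loaded cells; kinetic read at 480/540 nm for 3 min, 1 s intervals.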

[6] = p53 small molecule agonists, cell-based qHTS assay with human liver microsomes (AID 1963577);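 note: p53 response element beta-lactamase reporter cells with liver microsomes plus NADPH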
Outline: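 16 h, 37 C exposure of p53RE-bla cells to compounds with human liver microsomes and NADPH (0.5 mg/mL final each); detection via LiveBLAzer mixture, 2 h dark at room temperature.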

[7] = p53 small molecule agonists, cell-based qHTS assay with rat liver microsomes (AID 1963578)
Outline: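 With rat liver microsomes and NADPH present (0.5 mg/mL final each), p53RE-bla cells are treated with compound for 16 h at 37 C. LiveBLAzer detection mixture is then applied for 2 h at room temperature in the dark.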

[8] = p53 small molecule agonists, cell-based qHTS assay with human liver microsomes: qHTS cell viability counter screen (AID 1963579); note: nearly all actives have a fitted effect of over 45% in size
Outline: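 In this multiplexed counter screen, the reporter plates were subsequently treated with CellTiter-Glo so that cell viability, reflected by luminescence, could be recorded for p53RE-bla cells dosed 16 h with compounds under microsomal activation (HLM and NADPH).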

[9] = p53 small molecule agonists, cell-based qHTS assay with rat liver microsomes: qHTS cell viability counter screen (AID 1963580); note: nearly all actives have a fitted effect of over 45% in size
Outline: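 Cytotoxicity counter screen: intracellular ATP read by CellTiter-Glo luminescence in the p53 reporter wells. HCT-116 p53RE-bla cells were treated for 16 h at 37 C alongside rat liver microsomes and NADPH, each 0.5 mg/mL final.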

[10] = p53 small molecule agonists, cell-based qHTS assay: qHTS cell viability counter screen (AID 1963581); note: nearly all actives have a fitted effect of over 45% in size
Outline: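 ATP content measured by luminescence in HCT-116 p53RE-bla cells treated 16 h at 37 C, same wells as the reporter screen.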

[11] = p53 small molecule agonists, cell-based qHTS assay (AID 1963582; active = well fitted activation curve with a large enough effect in the signal ratio in the repeat runs, not every such curve was filed as active; the % refers to the signal ratio)
Outline: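 16 h compound exposure (37 C) of p53 response element–bla cells, preceded by 5 h recovery at 37 C/5% CO2; read-out via LiveBLAzer B/G FRET substrate, 2 h RT, fluorescence intensity.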

[12] = target: 5-hydroxytryptamine receptor 2A (Homo sapiens) (UniProt P28223); test: 5-hydroxytryptamine receptor 2A (HTR2A) small molecule antagonists, cell-based qHTS assay (AID 1963586); note: nearly all actives have a fitted effect of over 45% in size
Outline: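 CHO cells stably expressing human HTR2A were plated for 18 h at 37 C, then loaded with calcium dye for 1 h. Compounds were preincubated 5 min at room temperature before DOI (4 nM solution) was added. Kinetic fluorescence was read for 3 min.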

[13] = target: 5-hydroxytryptamine receptor 2A (Homo sapiens) (UniProt P28223); test: 5-hydroxytryptamine receptor 2A (HTR2A) small molecule agonists, cell-based qHTS assay (AID 1963587); note: nearly all actives have a fitted effect of over 30% in size
Outline: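 Kinetic calcium-flux fluorescence (2 min, 1 sec intervals) after compound addition in agonist mode. HTR2A-CHO cells were cultured 18 h, then dye-loaded 1 h at 37 C.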

[14] = target: Muscarinic acetylcholine receptor M1 (Homo sapiens) (UniProt P11229); test: Cholinergic receptor muscarinic 1 (CHRM1) small molecule antagonists, cell-based qHTS assay (AID 1963588); note: nearly all actives have a fitted effect of over 40% in size
Outline: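 Compounds were tested at 15 concentrations in three independent runs. Dye-loaded CHRM1-CHO cells were exposed 5 min at room temperature before stimulation by acetylcholine added at 50nM. Intracellular calcium was read kinetically on FDSS for 3 min.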

[15] = target: Muscarinic acetylcholine receptor M1 (Homo sapiens) (UniProt P11229); test: Cholinergic receptor muscarinic 1 (CHRM1) small molecule agonists, cell-based qHTS assay (AID 1963589); note: nearly all actives have a fitted effect of over 35% in size
Outline: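 Homogeneous fluorescence calcium flux, agonist mode. Human M1-expressing CHO cells; compound dosed at 15 concentrations, three independent runs; signal sampled every 1 sec.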

[16] = cAMP Responsive Elements (CRE) small molecule agonists, cell-based qHTS assay (AID 1963590)
Outline: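 HEK 293T cells stably bearing CRE-bla were plated at 2,000 cells per well and rested 18 h. Compounds, positive controls or DMSO were added for 3 h at 37 C. LiveBLAzer B/G substrate was then loaded for 2 h at room temperature.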

[17] = cAMP Responsive Elements (CRE) small molecule antagonists, cell-based qHTS assay (AID 1963591; active = well fitted inhibition curve with a large enough effect in the signal ratio in the repeat runs, not every such curve was filed as active; the % refers to the signal ratio)
Outline: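 First, CRE-bla HEK293T cells settled 18 h at 37 C. Next, compound and 0.25 uM final NKH477 were applied for 3 h. Last, LiveBLAzer B/G substrate was loaded for 2 h at room temperature.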

[18] = target: Beta-2 adrenergic receptor (Homo sapiens) (UniProt P07550); test: Adrenergic beta2 receptor (ADRB2) small molecule antagonists, cell-based qHTS assay (AID 1963592); note: series mostly up to about 92 µM; nearly all actives have a fitted effect of over 50% in size
Outline: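 Assay format: CHO-ADRB2 cells, 18-20hr seeding at 37C/5% CO2, then compound plus 1nM isoproterenol agonist mix for 0.5hr RT. Homogeneous time-resolved fluorescence cAMP detection after 1hr, expressed as 665/615 nm ratio.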

[19] = target: Beta-2 adrenergic receptor (Homo sapiens) (UniProt P07550); test: Adrenergic beta2 receptor (ADRB2) small molecule agonists, cell-based qHTS assay (AID 1963593);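 note: CHO cells stably overexpressing human ADRB2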
Outline: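 CHO cells stably over-expressing ADRB2 were plated overnight at 37C, then dosed with compounds plus a stimulation mix containing 100uM IBMX and 25uM Ro-20-1724 for 0.5hr at room temperature. cAMP was measured by HTRF competition, 1hr.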

[20] = target: D(2) dopamine receptor (Homo sapiens) (UniProt P14416); test: Dopamine D2 receptor (DRD2) small molecule agonists, cell-based qHTS assay (AID 1963594); note: nearly all actives have a fitted effect of over 35% in size
Outline: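 cAMP accumulation in DRD2-HEK293 cells measured by HTRF after 1 h detection; compounds added 10 min before NKH477 (200nM […]) forskolin-analogue stimulation, 30 min at room temperature, with Ro20-1724 present at 0.1 mM final.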

Measured: Potency

Gonadotropin-releasing hormone receptor (Homo sapiens), sequence (P30968 whole entry, looked up): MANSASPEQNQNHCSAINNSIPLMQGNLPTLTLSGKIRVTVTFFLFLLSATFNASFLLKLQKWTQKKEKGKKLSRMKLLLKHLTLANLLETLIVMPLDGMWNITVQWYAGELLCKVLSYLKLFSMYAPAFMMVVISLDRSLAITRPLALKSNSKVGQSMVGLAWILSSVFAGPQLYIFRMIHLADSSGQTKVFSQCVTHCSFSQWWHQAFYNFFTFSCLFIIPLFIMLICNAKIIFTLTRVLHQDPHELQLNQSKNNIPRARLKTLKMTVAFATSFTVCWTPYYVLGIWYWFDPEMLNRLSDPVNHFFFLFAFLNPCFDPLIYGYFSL
Beta-2 adrenergic receptor (Homo sapiens), sequence (P07550 whole entry, looked up): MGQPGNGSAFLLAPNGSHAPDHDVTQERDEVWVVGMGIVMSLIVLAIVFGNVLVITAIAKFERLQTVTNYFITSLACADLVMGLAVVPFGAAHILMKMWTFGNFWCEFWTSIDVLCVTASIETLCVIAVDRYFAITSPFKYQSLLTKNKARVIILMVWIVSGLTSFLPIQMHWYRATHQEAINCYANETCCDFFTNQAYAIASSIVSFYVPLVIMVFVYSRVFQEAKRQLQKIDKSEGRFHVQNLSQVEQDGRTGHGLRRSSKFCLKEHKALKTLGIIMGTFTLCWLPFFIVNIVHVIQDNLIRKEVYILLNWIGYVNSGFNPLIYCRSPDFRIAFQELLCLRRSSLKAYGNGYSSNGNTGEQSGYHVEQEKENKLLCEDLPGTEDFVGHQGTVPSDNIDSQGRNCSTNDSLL
Muscarinic acetylcholine receptor M1 (Homo sapiens), sequence (P11229 whole entry, looked up): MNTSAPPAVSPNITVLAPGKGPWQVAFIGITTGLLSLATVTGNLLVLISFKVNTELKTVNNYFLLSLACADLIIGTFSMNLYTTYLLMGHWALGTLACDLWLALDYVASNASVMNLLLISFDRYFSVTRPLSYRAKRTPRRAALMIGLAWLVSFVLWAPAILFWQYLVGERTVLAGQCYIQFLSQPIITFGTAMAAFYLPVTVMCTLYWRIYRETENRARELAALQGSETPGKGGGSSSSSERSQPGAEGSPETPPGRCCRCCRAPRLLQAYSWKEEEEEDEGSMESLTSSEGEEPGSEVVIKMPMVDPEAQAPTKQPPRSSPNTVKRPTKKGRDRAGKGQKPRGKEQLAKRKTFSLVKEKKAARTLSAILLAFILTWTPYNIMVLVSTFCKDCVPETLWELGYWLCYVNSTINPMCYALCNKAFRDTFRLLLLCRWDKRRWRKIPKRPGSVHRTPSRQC
D(2) dopamine receptor (Homo sapiens), sequence (P14416 whole entry, looked up): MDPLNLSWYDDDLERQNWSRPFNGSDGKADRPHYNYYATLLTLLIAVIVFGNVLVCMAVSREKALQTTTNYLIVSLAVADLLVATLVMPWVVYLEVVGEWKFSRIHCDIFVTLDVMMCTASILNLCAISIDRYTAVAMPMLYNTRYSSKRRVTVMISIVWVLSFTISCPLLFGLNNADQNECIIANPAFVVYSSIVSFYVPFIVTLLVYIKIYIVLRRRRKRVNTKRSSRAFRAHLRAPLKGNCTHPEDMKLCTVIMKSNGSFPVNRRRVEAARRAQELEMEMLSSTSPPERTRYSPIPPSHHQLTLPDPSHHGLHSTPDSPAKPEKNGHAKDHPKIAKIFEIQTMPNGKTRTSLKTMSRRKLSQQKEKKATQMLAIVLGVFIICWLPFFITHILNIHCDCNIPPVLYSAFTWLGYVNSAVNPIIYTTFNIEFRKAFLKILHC
KiSS-1 receptor (Homo sapiens), sequence (Q969F8 whole entry, looked up): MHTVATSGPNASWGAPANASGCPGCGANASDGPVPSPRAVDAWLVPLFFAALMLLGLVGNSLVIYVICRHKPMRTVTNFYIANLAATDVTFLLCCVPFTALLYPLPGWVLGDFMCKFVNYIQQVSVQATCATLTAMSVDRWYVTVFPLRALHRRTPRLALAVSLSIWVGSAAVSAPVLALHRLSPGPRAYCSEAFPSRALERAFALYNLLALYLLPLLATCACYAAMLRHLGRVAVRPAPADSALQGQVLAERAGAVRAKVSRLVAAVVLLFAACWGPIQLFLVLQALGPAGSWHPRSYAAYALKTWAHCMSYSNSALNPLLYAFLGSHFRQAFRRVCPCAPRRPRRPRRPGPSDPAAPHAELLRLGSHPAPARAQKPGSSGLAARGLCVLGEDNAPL
5-hydroxytryptamine receptor 2A (Homo sapiens), sequence (P28223 whole entry, looked up): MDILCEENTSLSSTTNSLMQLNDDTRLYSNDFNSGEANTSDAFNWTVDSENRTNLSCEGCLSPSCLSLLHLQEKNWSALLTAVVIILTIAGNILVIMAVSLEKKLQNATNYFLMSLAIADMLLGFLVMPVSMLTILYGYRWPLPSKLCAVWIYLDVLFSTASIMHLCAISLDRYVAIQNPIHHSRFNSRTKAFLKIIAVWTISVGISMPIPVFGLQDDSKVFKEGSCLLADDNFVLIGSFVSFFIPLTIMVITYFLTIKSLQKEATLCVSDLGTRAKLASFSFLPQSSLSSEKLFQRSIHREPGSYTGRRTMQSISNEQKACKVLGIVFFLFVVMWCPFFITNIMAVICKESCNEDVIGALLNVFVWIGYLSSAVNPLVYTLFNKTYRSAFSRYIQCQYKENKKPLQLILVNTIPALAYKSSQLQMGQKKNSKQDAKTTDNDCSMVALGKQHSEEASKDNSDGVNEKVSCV

CC(C)=CCCC(C)CCOC(=O)C(C)C (stereo not given)
inactive: [1] | [2] | [3] | [4] | [5] | [6] | [7] | [8] | [9] | [10] | [11] | [12] | [13] | [14] | [15] | [16] | [17] | [18] | [19] | [20]

O=C1C(c2[nH]c3ccc(S(=O)(=O)O)cc3c2O)=Nc2ccc(S(=O)(=O)O)cc21
inactive: [1] | [2] | [3] | [4] | [5] | [6] | [7] | [8] | [9] | [10] | [11] | [12] | [13] | [14] | [15] | [16] | [17] | [18] | [19] | [20]

CCOc1ncc(F)c(=O)[nH]1
inactive: [1] | [2] | [3] | [4] | [5] | [6] | [7] | [8] | [9] | [10] | [11] | [12] | [13] | [14] | [15] | [16] | [17] | [18] | [19] | [20]

CCc1ccc(C=O)cc1
inactive: [1] | [2] | [3] | [4] | [5] | [6] | [7] | [8] | [9] | [10] | [11] | [12] | [13] | [14] | [15] | [16] | [17] | [18] | [19] | [20]

C=CC(=O)O[C@H]1C[C@@H]2CC[C@@]1(C)C2(C)C
inactive: [1] | [2] | [3] | [4] | [5] | [6] | [7] | [8] | [9] | [10] | [11] | [12] | [13] | [14] | [15] | [16] | [17] | [18] | [19] | [20]

CCC(OCCCOC)OC(C)=O (stereo not given)
inactive: [1] | [2] | [3] | [4] | [5] | [6] | [7] | [8] | [9] | [10] | [11] | [12] | [13] | [14] | [15] | [16] | [17] | [18] | [19] | [20]

O=C(O)c1cc(C(=O)O)cc([N+](=O)[O-])c1
inactive: [1] | [2] | [3] | [4] | [5] | [6] | [7] | [8] | [9] | [10] | [11] | [12] | [13] | [14] | [15] | [16] | [17] | [18] | [19] | [20]
